Compounds without any hit were thinned out: in the full panel of roughly 79,000, 15% have a hit. A number with no mark means an inactive call. Activity calls are given as the source filed them. Rule as the data show it: active = growth inhibition above about 70%; inactive = the rest.
Tests used:
[1] = NCI Yeast Anticancer Drug Screen. Data for the rad50 strain (AID 155);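 also: 0% = growth of vehicle-only cultures of the same strain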; settings: S. cerevisiae rad50 strain growth inhibition; at 50.0 µM; stronger effect = higher value
Summary of the method: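 DNA repair mutant yeast, compound exposure, growth read-out; inhibition is taken relative to vehicle.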

[2] = NCI Yeast Anticancer Drug Screen. Data for the mec2-1 strain (AID 157); settings: S. cerevisiae mec2-1 strain, at 50.0 µM, stronger effect = higher value
Summary of the method: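 Yeast mec2-1 mutant treated with compound. Readout: growth inhibition vs vehicle controls.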

[3] = NCI Yeast Anticancer Drug Screen. Data for the sgs1 mgt1 strain (AID 161);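 also: 0% = growth of cultures given vehicle only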; settings: S. cerevisiae sgs1 mgt1 strain, at 50.0 µM, stronger effect = higher value
Summary of the method: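 Read-out: growth inhibition vs vehicle controls. Cells: mutant yeast strain deficient in DNA damage repair.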

[4] = NCI Yeast Anticancer Drug Screen. Data for the cln2 rad14 strain (AID 165);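 also: 0% = growth equal to vehicle treated cultures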; settings: S. cerevisiae cln2 rad14 strain, at 50.0 µM, stronger effect = higher value
Summary of the method: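 cln2 rad14 yeast strain; compound exposure; growth inhibition read vs vehicle controls.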

[5] = NCI Yeast Anticancer Drug Screen. Data for the bub3 strain (AID 167); settings: S. cerevisiae bub3 mutant strain, at 50.0 µM, stronger effect = higher value
Summary of the method: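 In this screen, a yeast mutant lacking normal mitotic checkpoint function is challenged with compound. Relative growth versus vehicle gives the inhibition value.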

[6] = NCI Yeast Anticancer Drug Screen. Data for the mlh1 rad18 strain (AID 175); settings: S. cerevisiae mlh1 rad18 strain growth inhibition; at 50.0 µM; stronger effect = higher value
Summary of the method: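 Yeast w/ defined DNA-repair lesions; compound exposure; growth vs vehicle controls → % inhibition.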

Structure (SMILES)	growth inhibition [1]	growth inhibition [2]	growth inhibition [3]	growth inhibition [4]	growth inhibition [5]	growth inhibition [6]
CC(=O)OC1COC(N2C(=O)C(=O)c3cc(Br)c([N+](=O)[O-])cc32)C(OC(C)=O)C1OC(C)=O (stereo unspecified)	14.3%	12.2%	-10.6%	-1.9%	-9.6%	1.3%
CC1(C)N=C(/C(Cl)=[N+](/[O-])C(=O)c2ccc(Cl)cc2)C(C)(C)N1O	-21.1%	-26.9%	-24.1%	-7.3%	-38.6%	-8.4%
COc1cc(/C=C2\SC(=S)N(/C=C(/C#N)C(=O)c3ccc4ccccc4c3)C2=O)cc(OC)c1OC	21.3%	11.8%	53.4%	3.45%	27.2%	31.4%
Nc1ncncc1Oc1ccccc1	8.25%	-5.35%	-0.2%	-33.6%	4.05%	-14.4%
Cc1cc(CN(C)C)cc(C(C)C)c1O	1.85%	-0.9%	-12%	34.1%	12.8%	-3.95%
CC(C(=O)c1ccc(Cl)cc1)C1=NC2NN(c3ccccc3)C(=O)C2=C1C(C)C(=O)c1ccc(Cl)cc1 (stereo unspecified)	10.5%	-12.3%	6%	-0.3%	1.8%	3.25%
CCCCCCC(/C=N\N=C\c1ccco1)=C\c1ccccc1	-2.7%	6.15%	1.25%	2.75%	16.9%	-7.8%
C/C(=N\NC(N)=S)C(CN(CC(C)C)CC(C)C)C(=O)Nc1ccc(C)cc1C (stereo unspecified)	-18.7%	6.4%	-7.15%	16%	-1.15%	-2.75%
CCOc1ccc(/C=C/c2ccc3ccccc3[n+]2C)cc1OCC	16.1%	9%	-5.3%	-14%	-1.35%	19.7%
NC(=S)N/N=C1\C(=O)NC(=O)C1c1ccccc1 (stereo unspecified)	4.75%	1.4%	3.45%	0.45%	15.6%	6.95%
Clc1ccc(C2OCCO2)cc1	12.2%	3.95%	11.2%	3.35%	-0.35%	14.3%
Nc1ccccc1SC1CC(=O)N(c2cccc(Cl)c2)C1=O (stereo unspecified)	-10.6%	-25.4%	-4.7%	-7.3%	-1.05%	-25.1%
COc1ccc(OC)c(-c2cc(C(=O)O)c3cc4ccccc4cc3n2)c1	5.85%	6.05%	-32.8%	-69%	-52.8%	17.2%
N#CCCSc1nnc(N)s1	-7.85%	-7.9%	-8.65%	16.9%	-2.95%	-14.8%
Cc1ccc(S(=O)(=O)OCC23CCC(CC2)CC3)cc1	-30%	-9.85%	-26.2%	-3.5%	39.6%	-1.2%
O=c1[nH]c2cc(Cl)ccc2nc1/C(=N/Nc1ccccc1)C(O)c1ccco1 (stereo unspecified)	19.4%	-15.7%	-4.8%	5.85%	7.65%	-54.4%
CCCCCCCCCCCCCCCCCCCCCC(C)C	-8%	0.8%	-10.9%	-8.6%	-7.55%	-31.4%
c1ccc(-c2cc(CNc3nc4ccccc4s3)on2)cc1	19.9%	10.7%	9.1%	5.45%	-4.55%	9.75%
CNC(=O)OCc1nc(SC)n(Cc2ccccc2)c1COC(=O)NC	15.3%	5.9%	11.2%	-1.1%	-1.55%	18.5%
Cc1ccc(C(=O)/C=C/c2ccco2)cc1	49%	33.6%	46%	33.5%	34.5%	61.3%
N#C/C(=C\c1ccccn1)c1ccc(Cl)cc1	3.15%	1.1%	11.5%	-17.4%	17.3%	53.7%

Structure (SMILES)	growth inhibition [1]	growth inhibition [2]	growth inhibition [3]	growth inhibition [4]	growth inhibition [5]	growth inhibition [6]
C[N+]1(C)CC2C3C=C(I)C(C3)C2C1 (stereo unspecified)	26.8%	17.4%	15.2%	48.4%	11.9%	26.1%
Clc1ccc(N2C(c3ccccc3)=N[C@@H](N3CCOCC3)[C@@H]2N2CCOCC2)cc1	-13.2%	-15.9%	-9.95%	-30.9%	-1.5%	-4.7%
S=C1N=C(Cl)/C(=C\c2ccccc2)N1	-4.65%	-23.9%	3.45%	24.1%	11.5%	-14.4%
Cc1[nH]c2ccc(-c3ccccc3)cc2c1CC(=O)OC(C)C	97% (active)	98.5% (active)	98.2% (active)	97.8% (active)	98.2% (active)	98% (active)
O=C(Cc1ccccc1)NC(CSSCC(NC(=O)Cc1ccccc1)C(=O)O)C(=O)O (stereo unspecified)	26.3%	10.8%	36.6%	-37.1%	3.2%	11.1%
CC(=O)OCc1cn(S(=O)(=O)c2ccc(C)cc2)cn1	17.9%	-2.45%	19.1%	-2.65%	11.6%	-51.9%
Nc1c(Cl)cnn2nnnc12	-7.5%	-17.4%	-15.6%	-11.9%	2.95%	-4.25%
COc1cc(Nc2nc3ccc(C(F)(F)F)cc3nc2-c2ccccc2)cc(OC)c1OC	0.05%	4.2%	-36%	-12.2%	-9.3%	-22.9%
O=S(Nc1ccc(Cl)cc1)c1ccccc1 (stereo unspecified)	10%	10.9%	31.1%	4.1%	18.1%	2.3%
CC(=O)OC1CC(n2cc(C)c(=O)[nH]c2=O)OC1COP(=O)(N1CC1)N1CC1 (stereo unspecified)	-9.25%	-1.25%	-2.8%	-6.1%	-22.6%	-3.95%
O=C1C2=Cc3ccccc3OC2(O)Oc2ccc(O)cc21 (stereo unspecified)	8.5%	6.75%	-6.05%	-2%	-38.6%	-33.5%
NNS(=O)(=O)c1cccc(S(=O)(=O)NN)c1	-13.9%	12.3%	-3.2%	-4.25%	5.35%	5.3%
Cc1ccc(N=NC(=O)NNc2ccc(C)c([N+](=O)[O-])c2)cc1[N+](=O)[O-]	55%	3.9%	17.6%	16.1%	6.45%	32.4%
CCC(=O)C(CC)c1ccccc1 (stereo unspecified)	9.25%	-8%	-4.8%	2.2%	4.4%	4.55%
CCN(CC)CCOCC(=O)Nc1ccccc1C	-17.3%	4.8%	4.95%	-37.5%	22.8%	26.6%
CCc1ccccc1OCc1ccccc1	18.4%	11.8%	14.2%	6.9%	1%	1.75%
SCc1ccc(-c2ccc(CS)cc2)cc1	4.65%	2.55%	40%	39.8%	39.1%	23.3%
CC(C)CC(NC(=O)C(COC(C)(C)C)NC(=O)C(CSC(c1ccccc1)(c1ccccc1)c1ccccc1)NC(=O)OC(C)(C)C)C(=O)OC(C)(C)C (stereo unspecified)	-16.1%	11.9%	-1.75%	-16.6%	-13.9%	8.05%
CCS1=C2C(=O)CC(C)(C)CC2=Nc2ccccc21 (stereo unspecified)	7.2%	-0.15%	18.9%	-8.05%	17.9%	-31.1%
NC(=O)NC12CC3CC(CC(F)(C3)C1)C2	-19.6%	-29.1%	-29.7%	-0.95%	-47.5%	-9.85%
